From PubChem BioAssay (NCATS) come the findings set out here.

A number with no mark means an inactive call. Inconclusive results are not listed. Active and inactive are the calls of the source. Calls follow the shape of the dose curve; as a rule, active = well fitted curve in the direction sought with a large enough effect; inconclusive = small, poorly fitted or top-dose-only effect, or another doubt; inactive = no such curve, though single readings can be large; an effect the other way counts as inactive or inconclusive.

Experiment [1] has as its system Zika virus NS2B-NS3 protease (linked construct). Nature of the experiment: Primary screen NINDS Rhodamine qHTS for Zika virus inhibitors (AID 1347160). Also: % is scaled to controls: 0 for no effect and ±100 for the full control effect; nearly all actives have a fitted effect of over 55% in size. The procedure, abridged: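 Purified linked NS2B-NS3 protease (NS2B hydrophilic domain joined to NS3 protease by flexible linker), 25 nM in 10 mM Tris-HCl pH 8.0, 0.01% Tween 20. Compounds titrated, 15 min preincubation at room temperature; 1.5 microM Rhodamine110 substrate, FITC fluorescence change over 15 min.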
(Quantitative high-throughput screening tests each substance at several concentrations.)

Experiment [2] concerns the target Calcium and integrin-binding protein 1 (Homo sapiens) (UniProt Q99828). Kind of experiment: Primary qHTS for Identification of Calcium Integrin Binding Protein 1 (CIB1) Competitor (AID 1508620). Also: top concentration of the series differs between compounds; % is scaled to controls: 0 for no effect and ±100 for the full control effect. Summed up: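 Fluorescence polarization competition: GST-tagged CIB1 (1 uM final) preincubated with compound 15 min at room temperature, then FITC-labelled alphaIIb peptide (100 nM final) added. After 15 min at room temperature, polarization read at Ex 480/Em 540.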

In experiment [3] the target is Glutathione peroxidase 1 (Homo sapiens) (UniProt P07203). Nature of the experiment: Primary qHTS Assay for Inhibitors of Recombinant Selenoprotein Glutathione Peroxidase 1 (GPX1) (AID 1845191). Also: nearly all actives have a fitted effect of over 65% in size. As to activity, negative = inhibition: % is scaled to controls: 0 for no effect and ±100 for the full control effect. Summed up:
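GR-coupled assay: compounds preincubated 30 min at room temperature with GPX1, then reaction started with CHP; final 10 nM GPX1, 1 mM GSH, 0.5 mM CHP, 0.5 mM NADPH, 100 nM GR, 0.01% BSA, pH 7.5 Tris buffer. NADPH fluorescence (340/450 nm) read at 0 and 15 min.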

In experiment [4] the target is Phospholipid hydroperoxide glutathione peroxidase GPX4 (Homo sapiens) (UniProt P36969). Nature of the experiment: Primary qHTS Assay for Inhibitors of Recombinant Selenoprotein Glutathione Peroxidase 4 (GPX4) (AID 1845192). Also: nearly all actives have a fitted effect of over 65% in size. The procedure, abridged:
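GR-coupled assay: recombinant GPX4 preincubated 30 min with compound at room temperature; final 200 nM GPX4, 1 mM GSH, 0.5 mM cumene hydroperoxide, 0.5 mM NADPH, 100 nM GR, 0.01% BSA, pH 7.5 Tris. NADPH fluorescence (340/450 nm) read at 0 and 15 min.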

Experiment [5] has as its target Luciferin 4-monooxygenase (Photinus pyralis) (UniProt P08659). Kind of experiment: Primary firefly luciferase (FLuc) qHTS assay for identification of artifact compounds. (AID 1845220). Also: nearly all actives have a fitted effect of over 60% in size. Conditions: outcome: dose series up to 54.1 µM unless noted. Summed up: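 Enzymatic FLuc inhibition assay: compounds pre-exposed to luciferin/ATP (10 uM each) for 15 min, then purified P. pyralis enzyme at 10 nM added. Read-out: luminescence at 5 min.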

A short description of experiment [6]: Primary fluorescence-based thiol-reactive (MSTI) qHTS assay for identification of artifact compounds. (AID 1845221).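 Also: thiol-reactive compounds lower the probe fluorescence signal; nearly all actives have a fitted effect of over 65% in size.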 Summed up: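 Thiol-reactive compounds detected by quenching of 4 uM MSTI fluorescence (525/598 nm) after 1 h room-temperature dark incubation in PBS pH 7.4, 2% DMSO. qHTS titration; percent inhibition Hill-fitted against Acetyl-MSTI/MSTI controls.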

The test system of experiment [7] is Nanoluciferase (engineered Oplophorus gracilirostris luciferase). Nature of the experiment: Primary Nanoluciferase (NLuc) qHTS assay for identification of artifact compounds. (AID 1845222).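 Also: NLuc secreted into diluted conditioned medium of S16 cells; 0% = DMSO and -100% = no enzyme.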 Summed up: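 S16 cell supernatant NLuc, 1:55; cpds qHTS; 15 min RT dark; Nano-Glo substrate 1:100, 5 min; luminescence; Hill fit of % inhibition.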
Experiment [8] in a line: Primary redox qHTS assay for identification of artifact compounds. (AID 1845223).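 Also: 0% = DMSO and 100% = reference compound.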 The procedure, abridged: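 Amplex Red (25 uM) and HRP (250 mU/mL) in HBSS, with compounds for 15 min, then 250 uM DTT for 30 min, room temperature, dark. Fluorescence 525/598 nm read; normalized to DMSO and 10 uM DA3003; Hill fit.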
The test system of a further experiment is HaCat. Nature of the experiment: Cytotoxic Profiling of Annotated Libraries Using Quantitative High-Throughput Screening (AID 1296008). Also: nearly all actives have a fitted effect of over 60% in size. Also: potency is read from the fitted curve at half-maximal effect. As to max response: % is scaled to controls: 0 for no effect and ±100 for the full control effect. Conditions: Five cell lines viability, CellTiter-Glo ATP luminescence, 48-72 h; max response: stronger effect = lower value. The procedure, abridged: (§1)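 Cells exposed to compounds for 48 or 72 hr at 37 degrees Celsius. Viability read as ATP-coupled luminescence with CellTiter-Glo after 10 min at room temperature.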
(ATP-based viability assays read luminescence as a measure of living cells.)

For a further experiment, the system named is NIH3T3. The description is as above. As to conditions: Five cell lines viability, CellTiter-Glo ATP luminescence, 48-72 h; max response: stronger effect = lower value. The procedure, abridged: as §1
The next experiment concerns CAOV3. Nature of the experiment: Primary qHTS to identify gynecologic anti-cancer compounds using libraries of approved drugs and bioactive compounds (AID 1345084). Also: nearly all actives have a fitted effect of over 55% in size. Also: potency is read from the fitted curve at half-maximal effect. As to activity change, negative = cytotoxicity: % is scaled to controls: 0 for no effect and ±100 for the full control effect. As to conditions: Gynecologic cancer cell panel viability, ATPlite luminescence, 48 h; series mostly up to 57.5 µM. Summed up: (§2)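 Five-point cytotoxicity, 48 h drug exposure at 37 C, 5% CO2, on cells seeded 16 h beforehand. ATP content read by ATPlite luminescence.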

For another experiment, the system named is CASKI. The description is as above. As to conditions: Gynecologic cancer cell panel viability, ATPlite luminescence, 48 h; series mostly up to 57.5 µM. The procedure, abridged: as §2
A further experiment concerns Es-2. The experiment is described as above. As to conditions: Gynecologic cancer cell panel viability, ATPlite luminescence, 48 h; series mostly up to 57.5 µM. The procedure, abridged: as §2
The subject of a further experiment is Hek293T. The experiment is described as above. Conditions: Gynecologic cancer cell panel viability, ATPlite luminescence, 48 h, control line for the selectivity index; series mostly up to 57.5 µM. The procedure, abridged: as §2
Another experiment relates to JEG-3. The experiment is described as above. Conditions: Gynecologic cancer cell panel viability, ATPlite luminescence, 48 h; series mostly up to 57.5 µM. The procedure, abridged:
as §2

Another experiment relates to OV90. The experiment is described as above. As to conditions: Gynecologic cancer cell panel viability, ATPlite luminescence, 48 h; series mostly up to 57.5 µM. The procedure, abridged: as §2
Another experiment relates to Tov112D. The description is as above. As to conditions: Gynecologic cancer cell panel viability, ATPlite luminescence, 48 h; series mostly up to 57.5 µM. Summed up: as §2
The next experiment deals with C33A. The experiment is described as above. Conditions: Gynecologic cancer cell panel viability, ATPlite luminescence, 48 h; series mostly up to 57.5 µM. Summed up:
as §2

In a further experiment the test system is PA-1. The experiment is described as above. Conditions: Gynecologic cancer cell panel viability, ATPlite luminescence, 48 h; series mostly up to 57.5 µM. Summed up:
as §2

The test system of the next experiment is Tov-21-G. Described as above. Conditions: Gynecologic cancer cell panel viability, ATPlite luminescence, 48 h; series mostly up to 57.5 µM. The procedure, abridged: as §2

Glutathione peroxidase 1 (Homo sapiens), sequence (P07203 whole entry, looked up): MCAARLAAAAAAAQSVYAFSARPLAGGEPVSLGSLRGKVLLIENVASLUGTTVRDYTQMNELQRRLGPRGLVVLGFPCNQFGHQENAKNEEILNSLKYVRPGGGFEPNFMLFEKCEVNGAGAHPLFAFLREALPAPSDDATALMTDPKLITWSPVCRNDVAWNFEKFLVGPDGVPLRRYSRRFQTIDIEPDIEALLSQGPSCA
Phospholipid hydroperoxide glutathione peroxidase GPX4 (Homo sapiens), sequence (P36969 whole entry, looked up): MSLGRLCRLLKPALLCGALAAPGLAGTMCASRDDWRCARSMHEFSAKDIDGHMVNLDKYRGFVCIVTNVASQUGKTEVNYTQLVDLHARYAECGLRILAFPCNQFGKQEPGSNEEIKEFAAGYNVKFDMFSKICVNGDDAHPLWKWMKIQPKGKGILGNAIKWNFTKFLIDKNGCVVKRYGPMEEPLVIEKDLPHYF
Calcium and integrin-binding protein 1 (Homo sapiens), sequence (Q99828 whole entry, looked up): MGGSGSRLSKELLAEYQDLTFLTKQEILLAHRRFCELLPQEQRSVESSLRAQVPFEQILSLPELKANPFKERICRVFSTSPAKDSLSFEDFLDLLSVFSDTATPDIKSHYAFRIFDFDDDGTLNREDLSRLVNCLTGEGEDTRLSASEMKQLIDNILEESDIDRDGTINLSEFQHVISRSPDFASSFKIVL

`CC(=O)OC[C@]12C[C@H](OC(C)=O)C(C)=C[C@H]1O[C@@H]1[C@H](O)[C@@H](O)[C@@]2(C)[C@]12CO2`: the Potency entry in experiment [1], in experiment [2], in [3], in experiment [4], in experiment [6] and in [7] was “inactive” throughout. In addition, the Potency result in [8] was “inactive”. For the same compound, the compound was classed as inactive in [5]. Further, the Potency was 1.28 µM (active) in the experiment on HaCat; 1.01 µM (active) in the experiment with NIH3T3; 1 µM (active) in the experiment with CAOV3; 1.41 µM (active) in the experiment on CASKI; 1.26 µM (active) in the experiment with Es-2; 0.398 µM (active) with Hek293T. In addition, the Potency in the experiment with JEG-3 was 5.62 µM (active); with OV90 it was 3.16 µM (active); with Tov112D, 2.24 µM (active).
Take `CCCCn1cc(C(=O)c2cccc3ccccc23)c2ccccc21`: the Potency entry in experiment [1], in experiment [2], in experiment [3], in [4], in experiment [6] and in [7] was “inactive” each time. Besides, the Potency result (in experiment [8]; with C33A; with CAOV3; with CASKI; with Es-2; in the experiment on JEG-3) was “inactive” in each case. The Potency result in the experiment on OV90, in the experiment on PA-1, with Tov-21-G and with Tov112D was “inactive” each time. In addition, the outcome (in experiment [5]; with HaCat) was inactive. Also, in the experiment on NIH3T3, the max response is 3.07%.
For the compound `COc1ccc(C(C)(C)C)cc1CN[C@H]1C2CCN(CC2)[C@H]1C(c1ccccc1)c1ccccc1`, the Potency result in experiment [1], in experiment [2], in [3], in [4], in experiment [6] and in [7] was “inactive” throughout. Besides, the Potency result (in experiment [8]; with CAOV3; with CASKI; with Hek293T; in the experiment with JEG-3; in the experiment with OV90) was “inactive” in each case. Besides, the Potency result in the experiment on PA-1, in the experiment with Tov-21-G and in the experiment with Tov112D was “inactive” in each case. The compound was called inactive in [5]. The Potency in the experiment with HaCat is 18.4 µM (active). The max response with NIH3T3 was -16.4%.
On to `CC[C@H]1/C=C\C=C/C[C@@H](C)[C@H](O)[C@@](C)(O)C(=O)[C@@H](C)[C@H](O)[C@@H](C)C(=O)[C@@H](C)[C@H](O)[C@@H](C)/C=C\C(=O)O[C@@H]2[C@H](C)[C@H](CC1)O[C@]1(CC[C@H](C)[C@H](C[C@@H](C)O)O1)[C@H]2C`, for which the Potency result in experiment [1], in experiment [2], in [3], in experiment [4], in experiment [6] and in experiment [7] was “inactive” in each case. Moreover, the Potency entry with CASKI, with OV90, with PA-1 and in the experiment with Tov-21-G was “inactive” throughout. For the same compound, the result in experiment [5] was inactive.
In the case of `Cc1sc2c(c1C)C(c1ccc(Cl)cc1)=N[C@@H](CC(=O)Nc1ccc(O)cc1)c1nnc(C)n1-2`, the Potency result in [2], in experiment [3] and in experiment [4] was “inactive” each time. Besides, the outcome in experiment [5] was “inactive [at 11.6 µM]”. Also, the activity change, negative = thiol reactive in experiment [6] was 36.2% [at 11.5 µM]. Also, the activity, negative = inhibition in [7] was -3.15% [at 11.6 µM]. Further, the compound was classed as inactive in the experiment on HaCat. In addition, the activity change, negative = cytotoxicity is -1.06% [at 11.6 µM] in the experiment on C33A, -11.9% [at 11.6 µM] with Hek293T, -12.8% [at 11.6 µM] in the experiment with JEG-3 and -20.5% [at 11.6 µM] with Tov112D.
